The sample as a whole holds a higher share of hits than the screen did.
ALR H2O2 inh = inhibitors of human ALR sulfhydryl oxidase, primary screen, biochemical, H2O2 detection, HRP-luminol luminescence, single point | FAD-linked sulfhydryl oxidase ALR (Homo sapiens), P55789 | AID 485317, 2010 | inhibition, % (test concentration not listed) | purified ALR, DTT oxidation | hit rate 3.8% among 290,000;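 active = mean replicate inhibition above about 79%, with every replicate also reaching it, limit read from the data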
GC-B act = human GC-B receptor activators, primary screen, HEK293 GC-B cells, cGMP TR-FRET, EC30 CNP; hit rate 0.11% among 370,000; activation, % at 10 µM; 0% at EC30 CNP, 100% saturating CNP; Atrial natriuretic peptide receptor 2 (Homo sapiens), P20594;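 active = activation at 10 µM reaching about 35% in either raw or pattern-adjusted values, limit read from the data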
HDAC3 inh = HDAC3 deacetylase inhibitors, primary screen, biochemical, fluorescence, cell-free homogeneous; recombinant HDAC3, fluorogenic peptide/trypsin coupled; hit rate 0.15% among 320,000; inhibition, % at 8.3 µM; AID 2718, 2010; Histone deacetylase 3 (Homo sapiens), O15379; in the data active = inhibition above about 26%, passing the limit was not always enough
NPR1 activator = GC-A stimulated cGMP production enhancers – HEK293 GC-A cells, cGMP TR-FRET, EC30 ANP, primary screen. activation, % at 10 µM. Atrial natriuretic peptide receptor 1 (Homo sapiens), P16066. hit rate 0.14% among 370,000. 0% at EC30 ANP, 100% saturating ANP. AID 1671463, 2021; in the data active = activation above about 40%
Target sequence (P16066 whole entry, looked up): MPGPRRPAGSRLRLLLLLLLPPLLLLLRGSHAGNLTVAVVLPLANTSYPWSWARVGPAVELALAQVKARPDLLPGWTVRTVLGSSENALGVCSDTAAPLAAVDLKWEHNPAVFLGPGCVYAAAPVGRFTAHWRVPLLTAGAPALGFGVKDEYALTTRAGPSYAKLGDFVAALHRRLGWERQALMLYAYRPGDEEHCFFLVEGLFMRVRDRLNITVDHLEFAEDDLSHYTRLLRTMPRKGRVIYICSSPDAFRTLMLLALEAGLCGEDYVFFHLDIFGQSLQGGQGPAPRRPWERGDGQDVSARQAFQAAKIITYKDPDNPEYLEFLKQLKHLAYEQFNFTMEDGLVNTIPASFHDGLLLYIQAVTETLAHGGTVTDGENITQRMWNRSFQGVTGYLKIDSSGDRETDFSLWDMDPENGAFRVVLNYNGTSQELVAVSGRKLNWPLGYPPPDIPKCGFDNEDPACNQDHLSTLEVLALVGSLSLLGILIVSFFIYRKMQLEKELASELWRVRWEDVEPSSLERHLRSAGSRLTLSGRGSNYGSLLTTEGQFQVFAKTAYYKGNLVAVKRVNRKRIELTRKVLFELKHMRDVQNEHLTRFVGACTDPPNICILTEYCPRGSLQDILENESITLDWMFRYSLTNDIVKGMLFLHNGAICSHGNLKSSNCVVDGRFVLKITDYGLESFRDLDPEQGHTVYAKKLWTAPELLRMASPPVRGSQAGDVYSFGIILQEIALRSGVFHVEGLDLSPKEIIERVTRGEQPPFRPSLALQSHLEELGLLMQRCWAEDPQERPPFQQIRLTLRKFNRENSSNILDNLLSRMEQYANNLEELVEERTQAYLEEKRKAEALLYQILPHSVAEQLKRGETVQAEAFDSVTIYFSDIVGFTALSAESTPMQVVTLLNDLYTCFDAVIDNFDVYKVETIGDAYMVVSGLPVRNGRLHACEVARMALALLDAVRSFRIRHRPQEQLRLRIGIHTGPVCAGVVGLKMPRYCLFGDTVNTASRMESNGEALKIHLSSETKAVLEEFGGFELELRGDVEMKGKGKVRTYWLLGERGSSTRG
Starred values were filed as active, the others as inactive; ? = inconclusive; nt = not tested or not shown.

SMILES	ALR H2O2 inh	GC-B act	HDAC3 inh	NPR1 activator
COc1ccccc1S(=O)(=O)Nc1cccc(S(=O)(=O)N2CCCC2)c1	-3.8	0.5	5.8	1.2
O=c1cc(-c2ccc(O)cc2)oc2c1ccc1ccccc12	-0.4	-0.1	-3.7	-2.1
COc1ccc(C(=O)N/N=C/C2CC=CCC2)cc1OC (centres undefined)	92.7*	3.8	-2.3	-4.9
O=CN(c1ccccc1)c1ccc2ccccc2c1	-13.9	2.8	2.5	0.4
COc1ccccc1CNC(=O)c1cc(S(=O)(=O)N2CCCC2)cn1C	-10.4	37.0*	-6.6	-0.1
Cn1c(SCC(=O)c2cc3ccccc3o2)nnc1-c1ccccc1	96.7*	-0.9	-0.6	-3.7
Cc1ccc(-c2nnn(CC(=O)N(CCCO)C(C(=O)NC3CCCC3)c3ccc(F)cc3)n2)o1 (centres undefined)	-8.6	0.1	0.0	2.4
O=S(=O)(C/C(=C/CO)S(=O)(=O)c1ccccc1)c1ccccc1	98.6*	4.4	-3.0	-6.7
CC(NS(=O)(=O)c1ccc(Br)cc1)C(=O)NCCc1ccccc1 (centres undefined)	-1.0	2.4	-12.3	-0.1
COc1ccc(N2CCN(C(=O)CCc3nnc4ccc(N5CCCC5)nn34)CC2)cc1	?	-2.9	-4.4	-5.2
CCCCCOCC1CC(C/C(C)=N/NC(N)=S)C(=O)O1 (centres undefined)	0.9	5.7	-1.0	-1.2
CNc1ccccc1-n1ccc(-c2ccccc2)n1	93.7*	4.5	3.8	-5.5
Nc1ccccc1SC(CC(=O)c1ccccc1)c1ccc([N+](=O)[O-])cc1 (centres undefined)	nt	-11.5	nt	3.2
CNC(=S)N/N=C/c1ccc(N(C)C)cc1	99.4*	-3.1	-25.8	-2.4
COc1ccc(-c2nsc(SCC(=O)NCC3CCCO3)n2)cc1 (centres undefined)	94.8*	0.5	-2.5	2.9
COc1ccc(N2CCN(Cc3nc(N)nc(N4CCCc5ccccc54)n3)CC2)cc1	86.8*	nt	1.4	nt
COc1ccc(C(=O)CSc2nnc(-c3n[nH]c4c3CCC4)n2N)cc1OC	nt	43.6*	nt	35.9
COCc1cc(=O)n2[nH]c(C)c(-c3ccc(Cl)cc3)c2n1	nt	8.7	nt	10.4
CC1C(=O)N(Cc2cn(Cc3ccco3)nn2)CCS(=O)(=O)N1Cc1ccc(-c2ccc(Cl)cc2)cc1 (centres undefined)	nt	-4.2	nt	19.5
CCc1c(C)nc(N2CCN(c3cccc(OC)c3)CC2)[nH]c1=O	97.9*	-11.6	5.8	-3.2
O=C1OCCC1Sc1nc2cc(Cl)ccc2s1 (centres undefined)	-2.7	54.1*	0.7	37.9
Nc1c(-c2ccccc2)cnn1-c1cccc([N+](=O)[O-])c1	87.9*	2.8	5.4	-0.2
CCC(=O)NC(c1cc(Cl)c2ccccc2c1O)C(C)C (centres undefined)	94.7*	-0.7	-0.2	-3.9
COc1ccc(NC(=O)CCCN2C(=O)C(c3ccccc3)Oc3cccnc32)c(OC)c1 (centres undefined)	-1.9	-3.7	-9.9	-4.2
O=S1(=O)CC/C(=N\Nc2ccccc2)c2ccsc21	100.1*	4.6	6.4	1.1
SMILES	ALR H2O2 inh	GC-B act	HDAC3 inh	NPR1 activator
CCc1ccc(-c2nc(CS(=O)CC(=O)NCCc3ccccc3)c(C)o2)cc1 (centres undefined)	99.2*	-0.1	-2.7	2.2
O=C(Nc1ccc2c(c1)nc1n2CCSC1)c1ccco1	98.8*	-7.4	10.0	-4.7
O=C(CNC(=O)c1cccs1)N/N=C/c1ccc(O)cc1O	73.9	-2.8	7.2	-2.0
Cc1cc(C)nc(N/N=C/C2=C(N3CCOCC3)C(=C\c3ccc(Cl)cc3)/CC2)n1	97.7*	9.2	6.5	6.3
Cc1ccc(CN2C3=NCCN3c3ccccc32)cc1	nt	2.2	5.2	-2.9
COc1cc(Nc2cc(C)n(-c3ccc(Cl)c(OC)c3)c(=O)c2)ccc1Cl	nt	-0.3	nt	10.6
